{"source": "PubChem BioAssay AID1159570", "about": "(Broad Institute, 2015)", "note": "Results with a measured potency or affinity are listed apart. Calls of active or inactive are those of the source. How the calls were made is not given here."}
{"assay": "growth inhibition of yeast DHODH-expressing 3D7 parasites – SYBR Green, dry powder samples, dose response (AID 1159570)", "settings": "P. falciparum 3D7-ScDHODH growth, SYBR Green fluorescence; series mostly up to 19.5 µM"}
{"smiles": "Cc1ccccc1-c1ccccc1[C@H]1[C@@H](C#N)N(C(=O)c2ccccc2)[C@@H]1CO", "outcome": "inactive"}
{"smiles": "O=C(NC[C@@H]1CC[C@H]2[C@H](CN2Cc2cc(-c3ccccc3)on2)O1)c1ccc2c(c1)OCO2", "outcome": "inactive"}
{"smiles": "C[C@@H]1CN([C@H](C)CO)C(=O)c2cccc(NC(=O)c3ccc(-c4nccs4)cc3)c2O[C@H]1CN(C)Cc1ccc(C(F)(F)F)cc1", "outcome": "inactive"}
{"smiles": "COc1ccc(S(=O)(=O)Nc2ccc3c(c2)CC(=O)N([C@@H](C)CO)C[C@H](C)[C@H](CN(C)S(=O)(=O)c2ccc(OC)cc2)O3)cc1", "outcome": "inactive"}
{"smiles": "COc1cccc(C#Cc2ccc([C@H]3[C@@H](CO)N(C(=O)c4ccccn4)[C@H]3C#N)cc2)c1", "outcome": "inactive"}
